Assay outcomes deposited in PubChem by National Center for Advancing Translational Sciences (NCATS).
Hits are enriched below; roughly 14% of the tested compounds scored in any of these assays.
Marburg entry inh – inhibitors of Marburg virus binding or cell entry. 300,000 tested, 1.8% active. Potency, µM (series often up to 37.8 µM), without a hit: top-dose activity change, negative = inhibition, usual class: inhibitors. Marburg virus pseudotyped entry inhibition, cell reporter; calls by dose curve; tested in HEK293 cells; also: potency is read from the fitted curve at half-maximal effect
Lassa entry inh – inhibitors of Lassa virus binding or cell entry. Lassa virus pseudotype entry inhibition, cell reporter. 300,000 tested, 1.2% active. Potency, µM (titrated, usually from 37.9 µM), without a hit: top-dose activity change, negative = inhibition, hits mostly inhibitors. AID 540256; calls by dose curve; tested in HEK293 cells; also: potency is read from the fitted curve at half-maximal effect; nearly all actives have a fitted effect of over 50% in size
HCMV antiviral – human cytomegalovirus inhibition | HFF cells, HCMV-luciferase reporter, 72 h; hits give low values | activity change, negative = inhibition, % at 57.5 µM | 410,000 tested, 4.5% active; in the data active = activity change below about -60%; inconclusive = no clear call, values can overlap the other calls; inactive = above about -39%
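Two-dose cell screen: HFF monolayers treated with compounds and infected with luciferase-expressing HCMV at 1 PFU/cell, 72 h at 37C, then lysed for luciferase measurement.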
HCV inh – inhibitors of hepatitis C virus infection; 340,000 tested, 3.4% active; Huh7.5.1 HCVcc-Cre infection, luciferase reporter, 44 h; AID 651820; Potency, µM (top dose mostly 41.8 µM), for inactives: top-dose activity change, negative = inhibition, usual class: inhibitors; also: potency is read from the fitted curve at half-maximal effect
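Cells (1,000/well) were plated 4 h before compound, then infected with HCVcc-Cre virus (~0.5 moi). After 44 h further culture, infection was read as luciferase luminescence following a 15 min substrate incubation at room temperature.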
Pf growth 96h – inhibits malaria parasite growth, 96 h; P. falciparum luciferase reporter growth, 96 h; Potency, µM (top dose mostly 28.7 µM), for inactives: at the top dose activity change, negative = inhibition, most hits filed as inhibitors; 320,000 tested, 6.9% active; AID 504834; also: potency is read from the fitted curve at half-maximal effect
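96 h incubation, 37 C, 5% CO2, of luciferase-reporter P. falciparum-infected RBCs (2% hematocrit, 0.05% parasitemia final) with test compounds; endpoint luminescence.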
Pf growth 48h – inhibits P. falciparum growth in the first generation, 48 h; P. falciparum luciferase growth in erythrocytes, 48 h; Potency, µM (doses to about 28.7 µM), for inactives: top-dose activity change, negative = inhibition, actives largely listed as inhibitors; 310,000 tested, 5.9% active; AID 504832; also: potency is read from the fitted curve at half-maximal effect
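A one-generation exposure of luciferase-tagged malaria parasites in RPMI 1640/Albumax erythrocyte culture, 37 C and 5% CO2. Inhibition is inferred from decreased luminescence after adding detection reagent.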
The depositor's hits bear a star; i = inactive; ? = inconclusive; · = no result shown; + = active, no number; [ ] = remark or other dose. Unless noted, calls follow the shape of the dose curve; as a rule, active = well fitted inhibition curve with a large enough effect; inconclusive = small, poorly fitted or top-dose-only effect, or another doubt; inactive = no such curve, though single readings can be large or run the other way. % is scaled to controls: 0 for no effect and ±100 for the full control effect.

SMILES | Marburg entry inh | Lassa entry inh | HCMV antiviral | HCV inh | Pf growth 96h | Pf growth 48h
O=C(NCCN1CCOCC1)c1ccc2c(c1)N(Cc1c(F)cccc1Cl)C(=O)c1ccccc1S2 | · | · | -27 | ? | 9.3µM* | 13µM*
CCCN(C(=O)C1CCCN(c2ncnc3c2nc2n3CCCCC2)C1)c1ccccc1C (stereo not drawn) | · | · | 6 | · | · | ·
COc1ccccc1CNC(=O)CN1C(=O)NC(c2ccccc2)(c2ccc(C)c(C)c2)C1=O (stereo not drawn) | ? | ? | -27 | -22% | 9.3µM* | 9.3µM*
Cc1ccc(S(=O)(=O)N2CCCN(C(=O)c3ccc(-n4nccc4C)cc3)CC2)cc1 | -28%[46.1 µM] | 12% | -3 | 32% | -28% | ?
Cn1c(CS(=O)Cc2c(Cl)cccc2Cl)nnc1SCc1ccc(Cl)cc1 (stereo not drawn) | -16% | 6% | -12 | -18% | 31% | ?
Cc1ccnc2c1ccc1c(C)ccnc12 | · | · | · | 5.6µM* | 4.7µM* | 2.6µM*
COc1ccc(Br)cc1C(=O)Nc1ccc(O)cc1 | 25% | -10% | -6 | 4µM* | · | 22%
O=C(Nc1ccccc1)C1Cc2c(-c3cccc(F)c3)ccnc2O1 (stereo not drawn) | · | · | -31 | · | · | ·
O=C(CCc1nc2cccnc2n1Cc1cccs1)Nc1cccc(C(F)(F)F)c1 | ? | -13%[46.1 µM] | -38 | · | · | ·
CC1CCCN(c2ccc([N+](=O)[O-])cc2C(=O)c2ccccc2)C1 (stereo not drawn) | ? | ? | -74* | 12% | 0% | ?
CCc1ccc(NC(=O)CCn2c(=O)c3cccn3c3ccccc32)cc1 | ? | ? | 25 | 11µM* | -15% | ?
Cc1ccc(CNC(=O)c2ccc(N3CCCC3)c(NC(=O)Nc3ccc(C)cc3)c2)cc1 | · | 1%[46.1 µM] | -74* | · | · | ·
CCC(=O)NC(c1ccccc1OC)c1ccc2cccnc2c1O (stereo not drawn) | 4.6µM* | ? | · | 2.5µM* | -4% | 4.1µM*
CC(COc1ccccc1)NC(C)C(O)c1ccc(O)cc1 (stereo not drawn) | -1% | 6% | ? | 4%[8.37 µM] | ? | -14%
O=C(NCC1(O)CCCCC1)C1CCC(=O)N(Cc2cccc(C(F)(F)F)c2)C1 (stereo not drawn) | 27% | 7% | -11 | 15% | ? | 13%
Cc1ccc(NC(=S)N/N=C/c2c(C)nn(-c3ccccc3)c2N2CCCC2)cc1 | -27% | ? | 19 | ? | ? | 12µM*
CC(=O)c1c(C)[nH]c(C(=O)Nc2ccc(F)cc2F)c1C | -3%[46.1 µM] | 3% | 76 | -21% | 46% | 48%
CC(=O)c1cc(-c2ccccc2)n(CC(=O)NC2CCCCCC2)c1C | · | 13%[46.1 µM] | + | · | · | ·
COc1ccc(S(=O)(=O)N2CCC(C(=O)Nc3ccccc3)CC2)cc1OC | 20%[46.1 µM] | -26%[46.1 µM] | 0 | · | · | ·
O=C1N(Cc2ccccc2C(F)(F)F)c2ccccc2[C@@]12O[C@H](COc1ccccc1)CC1=C2CCC1 | -24%[14.2 µM] | · | · | · | · | ·
COCCNc1nnc(SC(C)C(=O)Nc2ccc(-c3nc4ccc(C)cc4s3)cc2)s1 (stereo not drawn) | ? | ? | 30 | 6.3µM* | ? | 5%
O=S(=O)(NCc1ccncc1)c1ccc(Br)s1 | ? | -16% | -61* | ? | · | 18%
CCN1CCn2c3c(c4cc(Cl)ccc42)CCCC31 (stereo not drawn) | ? | 14% | 38 | ? | 2% | ?
Cc1nnc(SCC(=O)NC2CC2)n1-c1ccccc1 | · | · | 13 | 13% | 4.7µM* | 8%
CC(=O)O[C@]1(C(C)=O)CC[C@H]2[C@@H]3C[C@H](C)C4=CC(=O)CC[C@]4(C)[C@H]3CC[C@@]21C | -41% | ? | 56 | ? | 12µM* | 13µM*
SMILES | Marburg entry inh | Lassa entry inh | HCMV antiviral | HCV inh | Pf growth 96h | Pf growth 48h
CCc1cc(/C(Cc2ccc3ccccc3n2)=N\O)c(O)cc1O | -15% | ? | -15 | ? | 1.7µM* | 36%
CC[C@H](C)[C@@H](C(=O)NCCCCCCCCCCC(=O)N1CCNCC1)n1cc(CCCCN=C(N)N)nn1 | · | · | 2 | 7% | 2.3µM* | 2.9µM*
CC(=NNC(=S)N1CC2CCC(CC2)C1)c1ccncn1 | ? | 0.32µM* | -98* | 0.32µM* | · | ·
Cc1noc(C)c1C(=O)Nc1sc(C)c(-c2ccccc2)c1C#N | -1% | 14% | -104* | 3% | · | -19%
Clc1ccc(OCc2nn3c(C4CCCCC4)nnc3s2)c(Cl)c1 | -10% | -14% | 10 | -16% | 28% | 43%
Cc1ccsc1/C=N/n1c(C2CCCCC2)n[nH]c1=S | ? | -6% | -8 | 11% | 74% | -4%
CN(C)c1ccc(NC(=O)c2cnsn2)cc1 | ? | 7.1µM* | -6 | 22% | ? | 14%
COc1cc2c(cc1OC)CN(c1nc(CN3CCOCC3)nc3sc4c(c13)CCCC4)CC2 | ? | ? | 1 | ? | 1.7µM* | 9.3µM*
CCOc1ccc2nc(N(CCN(C)C)C(=O)c3ccc4c(c3)CCCC4)sc2c1 | ? | ? | · | ? | ? | -22%
CC1CCN(c2ccc(NC(=S)NC(=O)c3ccc(-c4cccc([N+](=O)[O-])c4)o3)cc2)CC1 | 10% | 15% | -19 | -1% | · | 4.7µM*
Cc1ccc(-c2nc(NC(=O)c3cc(C(C)(C)C)nn3C)sc2C)cc1Cl | ? | ? | -61* | ? | 2.1µM* | 1.9µM*
COc1ccc2c(c1)-c1c(ssc1=S)C(C)(C)N2C(=O)CSC1=NCCS1 | ? | -3% | -80* | 10µM* | 0% | 0%
O=C(NN=Cc1ccc2c(c1)CCC2)c1cccc([N+](=O)[O-])c1 | · | · | 11 | · | · | ·
Cc1cccc(/C(N)=N/OC(=O)COc2ccc(Cl)cc2)c1 | · | · | -36 | -11% | 2.9µM* | ?
CC(C)[C@H](Nc1ccc(S(=O)(=O)N2CCOCC2)cc1[N+](=O)[O-])C(=O)OCC(=O)N(C(C)C)C(C)C | ? | ? | 15 | ? | 5.2µM* | ?
Cc1ccc(S(=O)(=O)NCc2ccc(C(=O)N3CCN(c4ccccc4)CC3)cc2)cc1 | ? | ? | 36 | ? | -6% | ?
CCNC(=O)c1ccc(CSc2nc3cccnc3n2Cc2ccc(OC)cc2)cc1 | · | -8%[46.1 µM] | 25 | · | · | ·
CCN(CC(=O)NCc1ccc(F)cc1)S(=O)(=O)c1ccc(C)cc1 | · | · | ? | -10% | 13% | 16%
COc1ccc(C(=O)N2CCc3ccccc3C2)cc1S(=O)(=O)N1CCCC1 | · | · | -3 | · | · | ·
Cc1ccccc1OCC(=O)Nc1ccc(-c2nc3cc(Cl)cc(Cl)c3o2)cc1 | · | -3%[46.1 µM] | 8 | · | · | ·
CCN1CCN(S(=O)(=O)c2ccc(Cl)c(C(=O)N(CCc3ccccc3)Cc3ccccc3)c2)CC1 | · | · | -21 | 13µM* | · | ·
